In article PMC4081100, “A DNA-binding-site landscape and regulatory network analysis for NAC transcription factors in Arabidopsis thaliana”:

biological target: GST-WRKY1(266-371) (Arabidopsis thaliana, UniProt Q9SI37 266-371); assay: universal protein binding microarray (PBM); transcription factors of Arabidopsis thaliana; high values mean tight binding; settings: protein: recombinant; tags: GST; dsDNA, one strand shown
How it was run: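 For zinc-finger proteins, zinc acetate was added while GST-tagged NAC-domain, full-length or DNA-binding-domain proteins were induced in cells. Purification used glutathione–Sepharose 4B, and quantification used A280 or anti-GST western blot. Custom all-10-mer Agilent 4 × 180K arrays, made double-stranded by primer extension, each received a protein at 200 to 500 nM final in duplicate. Scoring covered gapped and ungapped 8-mers, with binding given as the normalised enrichment score (E-score).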

Sequence of GST-WRKY1(266-371) (Q9SI37 266-371): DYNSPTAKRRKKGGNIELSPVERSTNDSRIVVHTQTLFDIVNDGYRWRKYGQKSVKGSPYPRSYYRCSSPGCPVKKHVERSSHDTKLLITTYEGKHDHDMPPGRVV

Sequence	binding signal [E-score]
GACGGTCA	0.462
CCAGGTCA	0.408
CTTGGTCA	0.429
CAGGTCAA	0.484
AGGGGTCA	0.415
GTCGGTCA	0.45
ATCTTGAC	0.47
GTCAGACA	0.41
TCTGACCA	0.456
AGTCAACC	0.486
AGAGGTCA	0.425
AAGACCGG	0.428
TGACCTCA	0.41
GCTTGACC	0.482
TCCGGTCA	0.445
AACGGTCA	0.435
ACGACCAG	0.403
GTCTTTGA	0.411
CGGTCAGC	0.458

Sequence	binding signal [E-score]
GGTCTGAC	0.441
AGTCTTCG	0.427
ATTGACCC	0.478
ATGACCGG	0.407
GACTGACC	0.42
CCATTGAC	0.473
GGTCGTCA	0.41
GTCAAGGA	0.455
GCGGGTCA	0.421
AGTCAGAG	0.44
ACTCTGAC	0.437
GTCAGCGA	0.43
CGACGACC	0.439
CCGGTCAG	0.44
TCGGGTCA	0.434
CGGTTGAC	0.475
GGTCAGAA	0.444
CGGTCAAG	0.483
ACAGGTCA	0.443
